Compound activity deposited in PubChem by several laboratories.
Hits are enriched below; roughly 2.7% of the tested compounds scored in any of these assays.
TRPM1 prom inh: inhibitors of MITF-dependent TRPM1 promoter reporter, primary screen, cell-based, SK-MEL-5, single point, luciferase. SK-MEL-5 TRPM1 promoter luciferase, 24 h. inhibition, % at 12.5 µM. hit rate 0.83% among 330,000. AID 488899, 2010;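 active = mean inhibition across replicates of 60% or more, whatever share of single replicates reaches that level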
Peg3 promoter: Peg3 promoter-driven luciferase inhibitors, primary screen, cell-based, HeLa, luciferase luminescence. AID 588405, 2011. inhibition, % at 20 µM. HeLa PEG-Prom luciferase reporter, overnight. hit rate 1.7% among 360,000;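 active = inhibition of at least 50% at 20 µM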
Shn3 inh set2: reduction of Shn3 3'UTR firefly luciferase signal, primary screen, Schnurri-3 inhibitor project, cell-based, Clone20 osteoblasts, set 2; AID 588674, 2011; inhibition, % at 12.5 µM; hit rate 0.52% among 360,000; Clone20 osteoblast Shn3 3'UTR firefly luciferase, 24 h;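 active = mean inhibition of at least 75% with every replicate also reaching 75%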;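 also: 0% = median of neutral control wells and 100% = pilot-screen positive control compound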
CF NFkB block: inhibitors of PAF-induced NF-kB signaling, primary screen, cell-based, GFP fluorescence, uHTS; KKLEB NF-kB-GFP reporter, GFP fluorescence overnight; inhibition, % at 5 µM; hit rate 0.86% among 360,000;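 active = at least 50% inhibition at 5 µM, scaled per plate between neutral and stimulator controls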;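 also: PAF is a Pseudomonas aeruginosa culture filtrate used as stimulus; plate controls were PAF-stimulated DMSO wells for no effect and unstimulated DMSO wells for full effect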
HIF-2a inh: HIF-2a reporter inhibitors, primary screen, luminescence, 786-0 RCC cells; 786-0 RCC cells HIF-2a reporter, luciferase luminescence, overnight; inhibition, % at 18.8 µM; hit rate 0.72% among 360,000; AID 624352, 2012;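 active = inhibition of the luminescence signal of 40% or more relative to plate controls, in a single-dose primary screen at 18.75 µM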
KKLEB cytotox: cytotoxicity in KKLEB CF airway cells, primary screen, cytotoxicity control for CF NF-kB inhibitor project, cell-based, uHTS, fluorescence assay plates. KKLEB CF airway cells viability, ATPlite luminescence, overnight; active compounds read low; cells stimulated with P. aeruginosa culture filtrate. hit rate 0.36% among 360,000. activity change (cytotoxicity), % at 5 µM;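 active = corrected activity change at or below -50% at 5 µM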
Starred values were filed as active, the others as inactive; . = not tested or not shown.

SMILES	TRPM1 prom inh	Peg3 promoter	Shn3 inh set2	CF NFkB block	HIF-2a inh	KKLEB cytotox
CN(C)/C=C1\Oc2ccc3ccccc3c2C1=O	-66	-265	27	-20	-318	0
O=C1Nc2cc(C(=O)NCCCN3CCCC3)ccc2S/C1=C\c1ccccc1	96*	91*	-25	6	-4	-11
CCOc1cc(C(=O)Nc2cc(C)ccn2)cc(OCC)c1OCC	-2	20	3	-18	10	2
CC(=O)Oc1ccccc1C(=O)Nc1ccccc1	-42	-159	-68	-1	-183	7
Cc1ccc(C(C)C)c(OCc2ccc(C(=O)N/N=C/c3ccc(O)cc3O)cc2)c1	.	32	92*	14	71*	-10
O=C(O)c1cccc(N2C(=O)/C(=C/c3ccc([N+](=O)[O-])cc3)C=C2c2ccccc2)c1	10	53*	-2	4	57*	4
COc1ccccc1N(C)S(=O)(=O)c1ccc(C(=O)Nc2cc(F)ccc2C)cc1	12	15	83*	-7	32	-2
COc1cccc(CNc2nc3cc(-c4cnn(Cc5ccccc5)c4)sc3c(=O)n2C)c1	.	25	37	21	-3	0
CC(=O)N1c2ccc(S(=O)(=O)N3CCC(C(=O)Nc4cccc(C(F)(F)F)c4)CC3)cc2CC1C (configuration not stated)	20	8	93*	1	15	-11
O=C(O)CCCCCN1C(=O)/C(=C\c2cn(-c3ccccc3)nc2-c2cccs2)SC1=S	6	15	-19	59*	5	-31
CSc1nc(Nc2ccc(Cl)cc2)c(C#N)c(=O)[nH]1	8	53*	19	2	24	1
CCN1CCN(c2ccc(S(=O)(=O)N3CCCCC3)cc2NC(=O)CCNC(C)=O)CC1	-2	-6	-11	7	9	3
CN1CCN(c2ncnc3c2c(-c2ccccc2)cn3-c2ccc(F)cc2)CC1	-25	39	23	-8	17	-3
CCOc1cccc(/C=N/NC(=S)Nc2ccccc2[N+](=O)[O-])c1O	58	4	24	1	48*	-12
COc1ccc(NC(=O)CCN2C(=O)c3ccccc3C2=O)c(OC)c1	-13	15	-1	21	13	-1
CC(C)(C)c1nn(-c2ccccc2)c2[nH]c(=O)c(CNCc3ccc4c(c3)OCO4)cc12	66*	30	14	-21	24	-14
COc1ccc(C2c3c(ncn(Cc4ccco4)c3=N)Oc3ccc4ccccc4c32)cc1 (configuration not stated)	-12	21	1	26	13	-18
C[C@H](O)C(=O)C1=Nc2c(nc(N)[nH]c2=O)NC1	2	2	-4	12	4	-95*
CNS(=O)(=O)c1ccc(NC(=O)c2cc(-c3ccncc3)nc3ccc(Cl)cc23)cc1	17	12	-7	-16	14	-14
Cc1ccc(CN2C3=NCCCN3c3ccccc32)cc1	-6	15	41	12	17	2
COc1ccc(CNC(=O)C(c2ccccc2F)N(C(=O)c2csnn2)C2CC2)cc1 (configuration not stated)	3	24	-1	2	12	7
COc1cc(N)ccc1Nc1c2ccccc2nc2ccccc12	.	103*	38	-23	18	-21
C[C@@H]1C[C@H]2[C@@H]3CCC4=CC(=O)C=C[C@]4(C)[C@@]3(F)[C@@H](O)C[C@]2(C)[C@@]1(O)C(=O)COP(=O)(O)O	-16	-7	1	67*	18	-39
N#C/C(=C(/O)c1ccc([N+](=O)[O-])o1)c1nc2ccccc2[nH]1	87*	77*	11	94*	39	-29
COC(=O)[C@@]12CCCCN1[C@H](c1ccc(-c3cc(C(C)=O)cs3)c(OC)c1)[C@H]1C(=O)N(C)C(=O)[C@H]12	-18	-6	16	-6	2	-1
SMILES	TRPM1 prom inh	Peg3 promoter	Shn3 inh set2	CF NFkB block	HIF-2a inh	KKLEB cytotox
COc1cc(NC(=O)c2ccno2)cc(C(=O)Nc2cccc(C(F)(F)F)c2)c1	2	1	0	-4	-20	12
C=C1C(=O)C23C(O)C1CCC2C12CCCC(C)(COC(C)=O)C1C(O)C3(O)OC2 (configuration not stated)	97*	107*	94*	91*	93*	-91*
Cc1cc(C)c2nc(-c3ccccn3)cc(C(=O)N3CCCC3)c2c1	12	1	6	-2	16	8
CN(C)CC(O)c1ccc(C=Cc2ccc(Cl)cc2)cc1 (configuration not stated)	78*	104*	-22	36	-263	-13
CC(=O)c1cccc(NC(=O)c2cccc3c(-c4cccc(C(N)=O)c4)coc23)c1	.	98*	-2	-70	-173	-8
CCOc1ccc(/C=N/Nc2cc(N3CCOCC3)ncn2)c(O)c1	.	34	93*	-19	-8	-1
O=C1C(Cl)=C(NCCN2CCOCC2)C(=O)c2ccccc21	69*	-23	11	12	-7	4
Oc1ccc(/C=N/Nc2ccnc3cc(Cl)ccc23)cc1O	8	74*	56	-38	-94	-10
Cc1cccnc1C(NC(=O)C1CCN(Cc2cn(C)c3ccccc23)CC1)c1ccc(Cl)cc1 (configuration not stated)	.	105*	7	34	2	-26
CCN(CC)CCCNc1ccc(-c2nnc(-c3ccc(OCC(C)C)cc3)o2)cn1	77*	113*	25	3	16	-19
CN1CCN(C(c2ccc(Cl)cc2)c2cc(Cl)c3cccnc3c2O)CC1 (configuration not stated)	43	65*	77	38	50*	-42
CC12CCC(C/C1=N\N=C1\NC(=O)/C(=C\c3ccc(Cl)cc3)S1)C2(C)C (configuration not stated)	-6	-30	28	89*	-84	-94*
Cc1nn(-c2ccc([N+](=O)[O-])cc2)c2c1C(c1cccc(Br)c1)N1C(=N2)C(=O)Nc2ccccc21 (configuration not stated)	6	43	15	-25	16	-8
CCCS(=O)(=O)NC(=O)C1(C)CCN(C(=O)c2ccco2)C1 (configuration not stated)	.	-3	6	19	6	-10
CCN(CC)CCNC(=O)c1ccc(NC(=O)c2cccc(S(=O)(=O)N3c4ccccc4CC3C)c2)cc1 (configuration not stated)	93*	86*	7	23	22	-14
COc1ccc(CCNCC(O)COc2cccc(Br)c2)cc1 (configuration not stated)	-3	74*	1	27	21	-8
CCCCCCCN1C2=NCCCN2c2ccccc21	1	17	87*	9	10	-11
COc1cc(OC)cc(C(=O)NCC(C)NC(=O)c2cc(OC)cc(OC)c2)c1 (configuration not stated)	-1	4	-17	-19	18	8
O=C(Nc1cccc([N+](=O)[O-])c1)c1cc2ccccc2cc1O	53	-257	31	60*	-271	-52*
Cc1cc(NC(=O)COC(=O)C(C)Oc2ccc(Cl)cc2Cl)no1 (configuration not stated)	4	0	-4	6	12	-10
